From PubChem BioAssay AID1851 (National Center for Advancing Translational Sciences (NCATS), 2009)
Hit rate of the full screen: of about 16,000 compounds, about 5,700 (36%) were called active. Inconclusive results (about 24%) are left out. The list shows a part of the results. Values without a mark were called inactive. The call rests on the fitted dose curve; in most records, active means well fitted curve in the direction sought with a large enough effect; inconclusive means small, poorly fitted or top-dose-only effect, or effect the other way; inactive means no such curve, though single readings can be large or run the other way.

molecular target: Cytochrome P450 1A2 (Homo sapiens) (UniProt P05177); experiment: Cytochrome panel assay with activity outcomes; conditions: recombinant CYP, pro-luciferin dealkylation, luminescence, p450-cyp1a2; series mostly up to 57.1 µM; activity, negative = inhibition: at the top concentration
On the % scale 0 is the no-effect control and ±100 the full control effect.

Cytochrome P450 1A2 (Homo sapiens), sequence (P05177 whole entry, looked up): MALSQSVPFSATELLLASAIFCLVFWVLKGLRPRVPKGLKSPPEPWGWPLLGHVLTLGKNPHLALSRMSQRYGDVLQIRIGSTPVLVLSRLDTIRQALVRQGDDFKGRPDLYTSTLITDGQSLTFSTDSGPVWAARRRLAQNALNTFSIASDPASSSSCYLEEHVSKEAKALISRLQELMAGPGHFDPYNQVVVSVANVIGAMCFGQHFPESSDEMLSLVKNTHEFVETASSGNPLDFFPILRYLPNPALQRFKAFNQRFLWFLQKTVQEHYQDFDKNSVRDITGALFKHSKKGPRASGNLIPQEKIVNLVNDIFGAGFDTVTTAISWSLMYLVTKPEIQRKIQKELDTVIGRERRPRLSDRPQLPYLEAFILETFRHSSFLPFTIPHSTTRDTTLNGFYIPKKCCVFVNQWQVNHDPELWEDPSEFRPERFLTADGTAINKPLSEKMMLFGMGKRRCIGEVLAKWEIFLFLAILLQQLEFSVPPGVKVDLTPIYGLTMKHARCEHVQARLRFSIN

| SMILES | activity, negative = inhibition | AC50 |
| --- | --- | --- |
| CN(C)CCCNc1c(C(=O)O)cnc2c1cnn2C | – | inactive |
| C[N+](C)(C)c1ncnc2c1ncn2[C@@H]1CCCCO1 | 2.33% [at 2.29 µM] | – |
| OCCNc1nc(NCCC2=CCCCC2)nc(N2CCOCC2)n1 | – | 0.708 µM (active) |
| CN(Cc1ccco1)c1ncnc2ccc(-c3ccccc3C(F)(F)F)cc12 | – | 5.01 µM (active) |
| Cc1cc(N2CCN(C)CC2)n2nc(-c3ccc(Cl)cc3)nc2n1 | -14.3% [at 11.4 µM] | – |
| NC(N)=NC(N)=Nc1ccccc1 (tested in a mixture with another compound) | – | 3.16 µM (active) |
| CCOCC(=O)Nc1cc(C(=O)Nc2cccc(C)c2C)ccc1Cl | – | 5.01 µM (active) |
| Cc1cccc2cc(=O)[nH]c(C)c12 | – | 14.1 µM (active) |
| Cc1noc(C)c1-c1cc(NC2CC2)ncn1 | – | 0.316 µM (active) |
| Cc1ccc(S(=O)(=O)Oc2ccc(C3C4=C(CCCC4=O)OC4=C3C(=O)CCC4)cc2)cc1 | -2.04% | – |
| Cc1ccccc1NC(=O)/C(=C/c1ccccc1)c1ccccc1 | – | 5.01 µM (active) |
| CC12c3ccccc3C(c3ccccc31)C1C(=O)N(Cc3cccnc3)C(=O)C12 (configuration not stated) | -21.4% | – |
| Cc1cccc(CNc2cc(-c3c(C)noc3C)ncn2)c1 | – | 1 µM (active) |
| CC(=O)c1cc(C#N)c(Oc2cccc(C(F)(F)F)c2)nc1C | – | 1.12 µM (active) |
| O=C(O)CCSC1=NCCN1 | -7.93% [at 11.4 µM] | – |
| CCOC(=O)N/N=C1/C[C@@H](O)[C@@H](O)[C@@H]2[C@@H]3C(=O)N(c4cccc(Oc5ccccc5)c4)C(=O)[C@H]3CC[C@H]12 | -3.4% [at 11.4 µM] | – |
| Cc1ccccc1-n1nc2c(c1NC(=O)c1c(-c3ccccc3Cl)noc1C)CSC2 | 1.48% | – |
| O=C(O)[C@H]1CCCNC1 | -5.56% | – |
| COCCN1CN=C(Nc2nc3ccccc3s2)NC1 | -46.1% | – |
| Cc1nnc(NC(=O)CCC(=O)NCc2cccs2)s1 | -18% | – |
| CO/N=C\c1ccc(C(=O)N2[C@H](c3ccc(C)cc3)[C@@H](C)CC[C@H]2C(=O)OC)cc1 | -13.4% [at 11.4 µM] | – |
| C[C@H](C(=O)c1ccccc1)[C@@H](c1ccccc1)N1CCOCC1 | -14.9% [at 11.4 µM] | – |
| NC(N)=NC(N)=Nc1ccccc1 | – | 31.6 µM (active) |
| CN(C)[C@H]1C(=O)C(C(=O)NCN2CCCC2)=C(O)[C@]2(O)C(=O)C3=C(O)c4c(O)cccc4[C@@](C)(O)[C@H]3C[C@@H]12 | -13.9% [at 25.6 µM] | – |
| CCOC(=O)CCN1C(=O)[C@H]2[C@@H]3[C@H](O)C=CC(=O)[C@H]3CC[C@H]2C1=O | -6.05% [at 11.4 µM] | – |
| CCC(Sc1nc2cc3c(cc2c(=O)n1Cc1ccco1)OCO3)C(=O)Nc1ccccc1OC (configuration not stated) | -13.9% | – |
| CCCCC(=O)Nc1ccc(C(=O)NNC(=O)CCc2ccccc2)cc1 | 0.428% | – |
